The values that follow come from PubChem BioAssay (NCI).

Molecules are shown by their SMILES. Where “and” joins values, the source holds several entries; their conditions need not be identical. Identical values can stand only once. The panel holds about 83,000 compounds, 20% with a hit somewhere; the sample as a whole holds those more often.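 For each line, cells grew in 96-well plates with the test compound present at a single concentration for 48 hours.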 A number with no mark means an inactive call. Calls of active or inactive are those of the source. The calls were made as follows: active = growth percent below 10; inactive = the rest.

Some test systems named below: T-47D breast; BT-549 breast; MDA-MB-435 melanoma; SW-620 colon; MCF7 breast; HCT-116 colon; HCC-2998 colon; KM12 colon.
What all share (assay): NCI-60 one-dose screen, 48 h (100 = growth as untreated, 0 = no growth, -100 = all killed)
What all share (conditions): 10 µM unless noted

Take `CCCNNC(=O)/C=C/c1ccc(CNCCc2c(C)[nH]c3ccccc23)cc1`: the growth with T-47D breast was -7.33% [2.5 µM] (active); with BT-549 breast, 62.2% [2.5 µM]; in the assay with MDA-MB-435 melanoma, 14% [2.5 µM]; with SW-620 colon, 10.7% [2.5 µM]; in the assay with MCF7 breast it was 24.2% [2.5 µM]; with HCT-116 colon it was 0.525% [2.5 µM] (active). Besides, the growth in the assay on HCC-2998 colon was 13.3% [2.5 µM]; in the assay on KM12 colon it was 28.8% [2.5 µM].

Take `Nc1ccc(-c2nc3ccc4[nH]ncc4c3c3c2CCCC3)cc1F`: the growth in the assay with T-47D breast is 14.6%; in the assay with BT-549 breast, 10%; in the assay on MDA-MB-435 melanoma, 14.2%; in the assay on SW-620 colon, 18.7%; in the assay on MCF7 breast it was 29.2%; in the assay with HCT-116 colon, 11.1%. The growth with HCC-2998 colon was 44.3%; in the assay on KM12 colon, 12.3%.

As to `Cn1ccnc1CN1CCSC(C(=O)Nc2ccccc2)C1` (stereo not drawn), the growth in the assay on T-47D breast is 90.7%; in the assay on BT-549 breast, 93.3%; in the assay on MDA-MB-435 melanoma it was 92.2%; in the assay on SW-620 colon, 96.9%; in the assay with MCF7 breast it was 91.6%; in the assay with HCT-116 colon, 96.2%. The values for the growth with HCC-2998 colon and in the assay with KM12 colon were 98.6% and 97.7%, respectively.

With `CCN(CC)CCOc1ccc(/C(=C(\Cl)c2ccccc2)c2ccccc2)cc1`, the growth in the assay with T-47D breast is 23.4% and 48.9%; in the assay on BT-549 breast, 43.4% and 92.6%; with MDA-MB-435 melanoma, 7.34% (active); with SW-620 colon, -55% (active); in the assay on MCF7 breast, 16.2% and 27.4%; in the assay on HCT-116 colon, 11.4% and 57.8%. Further, the growth in the assay on HCC-2998 colon was 35.7% and 98.3%; in the assay with KM12 colon, 21.8% and 75.9%.

Take `O=C(/C=C/c1ccccc1)c1cccs1`: the growth is 97.3% and 104% with T-47D breast; 104% and 107% in the assay with BT-549 breast; 88.9% and 85.1% in the assay on MDA-MB-435 melanoma; 84.6% and 98.3% in the assay with SW-620 colon; 29.1% and 21.7% with MCF7 breast; 74% and 57.3% with HCT-116 colon. In addition, the growth in the assay on HCC-2998 colon was 97.3% and 130%; with KM12 colon, 69.6% and 70%.

In the case of `O=C(c1cccc(Br)c1)N1CCN(c2ccnc3cc(Cl)ccc23)CC1`, the growth in the assay on T-47D breast is 44.4%; in the assay on BT-549 breast, 112%; with MDA-MB-435 melanoma, 90.2%; with SW-620 colon it was 101%; in the assay on MCF7 breast it was 88.7%; in the assay on HCT-116 colon it was 84.5%. The growth in the assay with HCC-2998 colon is 109%; in the assay with KM12 colon it was 96.4%.

Take `O=C(O)C1C2CCC1C(O)C2` (stereo not drawn): the growth in the assay on T-47D breast was 92.3% and 97.4%; in the assay with BT-549 breast, 98.2% and 97.1%; in the assay on MDA-MB-435 melanoma, 106%; in the assay with SW-620 colon, 107% and 113%; in the assay on MCF7 breast, 92% and 97.8%; in the assay on HCT-116 colon, 100% and 101%. Further, the growth was 99.9% and 101% with HCC-2998 colon; 107% and 98.7% in the assay with KM12 colon.

As for `COc1ccc(-c2ccc(-c3ccc(C(=N)N)cn3)s2)cc1Cl`, the growth in the assay on T-47D breast is -43.4% (active); in the assay with BT-549 breast it was 107%; with MDA-MB-435 melanoma, -96.9% (active); with SW-620 colon, -87.5% (active); with MCF7 breast it was -68.9% (active); in the assay with HCT-116 colon, -62.6% (active). In addition, the growth in the assay with HCC-2998 colon was -80.9% (active); in the assay with KM12 colon, -45.3% (active).

As to `CN(C)C1CCN(C(=O)c2ccc(NC(=O)Nc3ccc(-c4nc(N5CCOCC5)c5cccn5n4)cc3)cc2)CC1`, the growth with T-47D breast is -36% (active); with BT-549 breast, -7.28% (active); in the assay with MDA-MB-435 melanoma, 1.97% (active); in the assay with SW-620 colon it was 9.03% (active); with MCF7 breast it was -4.03% (active); with HCT-116 colon it was 5.84% (active). Besides, the growth was 3.23% (active) with HCC-2998 colon and 5.54% (active) in the assay with KM12 colon.

As for `CCN(CC)CCCN1C(=O)c2c(c(C)c3c(oc4cc(OC)ccc43)c2C)C1=O`, the growth is 112% in the assay on T-47D breast; 98.8% in the assay on BT-549 breast; 103% in the assay on MDA-MB-435 melanoma; 87.3% in the assay on SW-620 colon; -14.7% (active) with MCF7 breast; 74.3% with HCT-116 colon. The figures for the growth in the assay with HCC-2998 colon and in the assay on KM12 colon were 98.1% and 96.9%, respectively.

Take `O=C(Nc1ccc2ccccc2c1)c1cc2ccccc2cc1O`: the growth with T-47D breast is 83.3%; in the assay on BT-549 breast, 81.5%; with MDA-MB-435 melanoma, 103%; with SW-620 colon, 103%; in the assay with MCF7 breast, 65.9%; in the assay with HCT-116 colon it was 92.3%. In addition, the results for the growth with HCC-2998 colon and in the assay with KM12 colon were 107% and -36.8% (active), respectively.
